# From PubChem BioAssay AID743360 (Molecular Libraries Program, Specialized Chemistry Center, …, 2014)
# Unmarked numbers belong to inactive results. The source made the active and inactive calls.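 How the source made its calls: active means calcium retention capacity relative to untreated control above about 1.1 ratio (limit read from the data); inactive means the rest.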
# Experiment: mitochondrial Ca2+ retention capacity increase – biochemical, dry powder samples, uHTS hits, Calcium Green-5N, dose response (AID 743360)
# Conditions: isolated mitochondria, Ca retention capacity
row,Compound,CRC/CRC0 ratio at 12.5 uM (higher = more inhibition)
1,O=C(Nc1ccc(CCN2CCCCC2)cc1)c1cccc(OCc2ccccc2)c1,3.04 (active)
2,O=C(Nc1ccc(N2CCCCC2)cc1)c1cccc(OCc2ccccc2)c1,1.01
3,COc1ccc(Cl)cc1C(=O)Nc1ccc(CCN2CCNCC2)cc1,1.31 (active)
4,CCN(C(=O)c1cc(Cl)ccc1OC)c1ccccc1,> 1
5,Cc1ccc(Cl)cc1NC(=O)c1cc(-c2cccc(O)c2)on1,9.18 (active)
6,COc1ccc(Cl)cc1C(=O)Nc1ccc(CN2CCN(C(=O)OC(C)(C)C)CC2)cc1,1.33 (active)
7,CN1CCN(c2ccc(NS(=O)(=O)c3cc(Cl)cc(Cl)c3)cc2)CC1,1.11 (active)
8,COc1ccc(Cl)cc1C(=O)Nc1cccc(CN2CCN(C(=O)OC(C)(C)C)CC2)c1,1.08
9,O=C(Nc1ccccc1OCc1ccccc1)c1cc(-c2cccc(O)c2)on1,1.14 (active)
10,COc1ccc(NC(=O)c2cc(Cl)cc(Cl)c2OC)cc1,> 1
11,CN1CCN(CCc2ccc(NC(=O)c3cccc(OCc4ccccc4)c3)cc2)CC1,2.05 (active)
12,COc1ccc(Cl)c(C(=O)Nc2ccc(CCN3CCN(C(=O)OC(C)(C)C)CC3)cc2)c1,1.11 (active)
13,COc1ccc(Cl)c(C(=O)Nc2cccc(CN3CCN(C(=O)OC(C)(C)C)CC3)c2)c1,1.04
14,COc1ccc(Cl)cc1C(=O)Nc1ccccc1,1.07
15,Cc1ccc(-c2cc(C(=O)Nc3cccc(Cl)c3)no2)cc1,> 1
16,COc1ccc(Cl)cc1C(=O)Nc1ccc(CCN2CCCCC2)cc1,1.51 (active)
